Experimental data published in PubChem BioAssay (Tox21).
Records with an inconclusive call do not appear. Entries that show only a call come without a potency. Activity calls are given as the source filed them. Unless noted, calls follow the shape of the dose curve; as a rule, active = well fitted curve in the direction sought with a large enough effect in the repeat runs; inconclusive = weak or mixed curves; inactive = no such curve, though single readings can be large; an effect the other way counts as inactive or inconclusive.

Key:
[1] = A CellTox Green Cytotoxicity Assay to monitor cytotoxicity in HEK293 cells - 32 hour (AID 1224881); also: nearly all actives have a fitted effect of over 40% in size
Method in brief: (§1)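 Homogeneous no-lysis format: HEK293 cell suspension mixed with CellTox Green reagent, seeded, incubated 5 h at 37 C/5% CO2, then dosed by pintool with compound in DMSO.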

[2] = A CellTox Green Cytotoxicity Assay to monitor cytotoxicity in HepG2 cells - 0 hour (AID 1224882); also: nearly all actives have a fitted effect of over 35% in size
Method in brief: (§2)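 Fluorescent DNA-binding dye, 600 HepG2 cells/well, 5 h preincubation then compound in DMSO; same plates read at 0–40 h, 37 C.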

[3] = A CellTox Green Cytotoxicity Assay to monitor cytotoxicity in HepG2 cells - 32 hour (AID 1224883); also: nearly all actives have a fitted effect of over 50% in size
Method in brief: as §2

[4] = A CellTox Green Cytotoxicity Assay to monitor cytotoxicity in HEK293 cells - 8 hour (AID 1224884); also: nearly all actives have a fitted effect of over 35% in size
Method in brief: as §1

[5] = qHTS RealTime-Glo MT Cell Viability Assay in HepG2 cells - 16 hour (AID 1224885); also: nearly all actives have a fitted effect of over 50% in size
Method in brief: (§3)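 Luminescence read-out: viable HepG2 cells reduce a prosubstrate to a NanoLuc substrate, giving a signal proportional to live cell number. Reads taken at 0, 8, 16, 24, 32 and 40 h of compound exposure at 37 C.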

[6] = qHTS RealTime-Glo MT Cell Viability Assay in HEK293 cells - 24 hour (AID 1224886); also: top concentration of the series differs between compounds; nearly all actives have a fitted effect of over 50% in size
Method in brief: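 Nonlytic real-time viability readout: viable cells convert prosubstrate to NanoLuc substrate, giving luminescence proportional to live cell number. HEK293, 600 cells/well, compound added after 5 h, continuous culture at 37 C.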

[7] = qHTS RealTime-Glo MT Cell Viability Assay in HEK293 cells - 8 hour (AID 1224887); also: top concentration of the series differs between compounds; nearly all actives have a fitted effect of over 50% in size
Method in brief: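 Measured as luminescence from the same continuously cultured HEK293 wells at successive time points (0, 8, 16, 24, 32, 40 h) after compound addition. Reagent present from seeding; dosing at 5 h; incubation 37 C.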

[8] = A CellTox Green Cytotoxicity Assay to monitor cytotoxicity in HEK293 cells - 16 hour (AID 1224888); also: nearly all actives have a fitted effect of over 35% in size
Method in brief: as §1

[9] = qHTS RealTime-Glo MT Cell Viability Assay in HepG2 cells - 0 hour (AID 1224889); also: nearly all actives have a fitted effect of over 50% in size
Method in brief: as §3

[10] = A CellTox Green Cytotoxicity Assay to monitor cytotoxicity in HepG2 cells - 8 hour (AID 1224890); also: nearly all actives have a fitted effect of over 45% in size
Method in brief: as §2

[11] = qHTS assay to identify small molecule antagonists of the estrogen receptor alpha (ER-alpha) signaling pathway using the BG1 cell line in the presence of 0.1 nM 17-beta-estradiol - cell viability counter screen (AID 1259241); also: nearly all actives have a fitted effect of over 40% in size
Method in brief: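 CellTiter-Fluor read (30 min, 37C) on ER-alpha/ERE-luc VM7Luc4E2 cells; 22 hr compound treatment; agonist 0.1 nM E2 final; same-well multiplex.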

[12] = qHTS assay to identify small molecule antagonists of the androgen receptor (AR) signaling pathway using the MDA cell line in the presence of 0.5 nM R1881 - cell viability counter screen (AID 1259242); also: nearly all actives have a fitted effect of over 45% in size
Method in brief: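 Human breast carcinoma MDA-kb2 cells, cultured without CO2, receive compounds alongside 0.5 nM (final) R1881 agonist. After 16 hr at 37C, viability is taken as live-cell protease signal.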

[13] = biological target: Estrogen receptor (Homo sapiens) (UniProt P03372); assay: qHTS assay to identify small molecule antagonists of the estrogen receptor alpha (ER-alpha) signaling pathway using the BG1 cell line in the presence of 0.1 nM 17-beta-estradiol (AID 1259244); also: nearly all actives have a fitted effect of over 50% in size; also: potency is read from the fitted curve at half-maximal effect
Sequence of Estrogen receptor (Homo sapiens) (P03372 whole entry, looked up): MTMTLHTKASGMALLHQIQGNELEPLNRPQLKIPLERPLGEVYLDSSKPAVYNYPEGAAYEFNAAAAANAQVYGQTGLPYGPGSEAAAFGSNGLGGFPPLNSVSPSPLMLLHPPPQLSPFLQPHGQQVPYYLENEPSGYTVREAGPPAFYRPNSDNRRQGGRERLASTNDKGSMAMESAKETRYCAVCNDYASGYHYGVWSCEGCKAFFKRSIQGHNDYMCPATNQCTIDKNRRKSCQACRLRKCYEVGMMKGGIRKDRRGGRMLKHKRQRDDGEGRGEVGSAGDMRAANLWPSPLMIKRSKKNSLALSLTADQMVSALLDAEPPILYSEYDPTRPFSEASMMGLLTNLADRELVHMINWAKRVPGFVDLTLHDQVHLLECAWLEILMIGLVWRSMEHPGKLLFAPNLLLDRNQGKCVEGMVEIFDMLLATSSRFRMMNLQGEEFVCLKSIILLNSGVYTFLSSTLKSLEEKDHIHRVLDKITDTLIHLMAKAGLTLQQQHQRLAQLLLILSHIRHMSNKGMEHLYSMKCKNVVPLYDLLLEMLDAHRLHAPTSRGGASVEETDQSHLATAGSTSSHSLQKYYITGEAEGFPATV
Method in brief: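 Seeding of stripped-serum-adapted VM7Luc4E2 cells, 24 h attachment, compound transfer, then 0.1 nM final 17beta-estradiol; after 22 h incubation, ONE-Glo reagent and luminescence reading.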

[14] = qHTS assay to identify small molecule HDAC inhibitors (AID 1259364); also: potency is read from the fitted curve at half-maximal effect;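 also: wild-type HCT-116 cells with endogenous class I/II HDAC activity; nearly all actives have a fitted effect of over 45% in size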
Method in brief: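 After a 2 hr compound incubation (37C, 5% CO2), HCT-116 cells seeded at 1,500/well the day before received HDAC-Glo reagent; signal read as luminescence after 30 min at room temperature.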

[15] = qHTS assay to identify small molecule agonists of the sonic hedgehog signaling (Shh) pathway - cell viability counter screen (AID 1259366); also: nearly all actives have a fitted effect of over 50% in size; also: potency is read from the fitted curve at half-maximal effect
Method in brief: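 Fluorescence from CellTiter-Fluor reports live cells in this counter screen. NIH/3T3-derived Gli1-Luc reporter cells receive test compounds for 24hr at 37C; reagent goes in at 23hr.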

[16] = qHTS assay to identify small molecule antagonists of the sonic hedgehog signaling (Shh) pathway - cell viability counter screen (AID 1259367); also: nearly all actives have a fitted effect of over 55% in size; also: potency is read from the fitted curve at half-maximal effect
Method in brief: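 Viability was read by CellTiter-Fluor fluorescence in the same wells, reagent added 23 hr into compound treatment and incubated 1 hr at 37C. The 3T3 Gli1-Luc reporter cells (2,000/well) received conditioned medium after compound and ran 24 hr.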

[17] = qHTS assay to identify small molecule agonists of the sonic hedgehog signaling (Shh) pathway (AID 1259368; calls by dose curve;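 also: NIH/3T3-derived 3T3Gli1-Luc cells carrying a stable Gli1-driven firefly luciferase reporter; series mostly up to about 92 µM; nearly all actives have a fitted effect of over 15% in size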)
Method in brief: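 Stable NIH/3T3 Gli1-Luc reporter clone; 24 hr cpd exposure after a 4 hr settling period; luminescence endpoint.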

[18] = qHTS assay to identify small molecule HDAC inhibitors - cell viability counter screen (AID 1259365)
Method in brief: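 To flag cytotoxic hits, 1,500 wild-type HCT-116 cells per well, plated the day before, receive test compounds for 2hr at 37 C before CellTiter-Glo reagent and a luminescence read.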

[19] = qHTS assay to identify small molecule phospholipidosis (PLD) inducers (AID 1259344; active = well fitted curve in the direction sought with a large enough effect; an effect the other way counts as inactive or inconclusive; also: potency is read from the fitted curve at half-maximal effect)
Method in brief: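 Phospholipid accumulation was scored by imaging: fixed, Hoechst-counterstained HepG2 cells stained with LipidTOX Red after 24 h compound exposure at 37 C. Read-outs were pit count and pit intensity per well or per cell, with amiodarone and DMSO controls.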

[20] = biological target: Androgen receptor (Homo sapiens) (UniProt P10275); assay: qHTS assay to identify small molecule antagonists of the androgen receptor (AR) signaling pathway using the MDA cell line in the presence of 0.5 nM R1881 (AID 1259243); also: nearly all actives have a fitted effect of over 50% in size
Sequence of Androgen receptor (Homo sapiens) (P10275 whole entry, looked up): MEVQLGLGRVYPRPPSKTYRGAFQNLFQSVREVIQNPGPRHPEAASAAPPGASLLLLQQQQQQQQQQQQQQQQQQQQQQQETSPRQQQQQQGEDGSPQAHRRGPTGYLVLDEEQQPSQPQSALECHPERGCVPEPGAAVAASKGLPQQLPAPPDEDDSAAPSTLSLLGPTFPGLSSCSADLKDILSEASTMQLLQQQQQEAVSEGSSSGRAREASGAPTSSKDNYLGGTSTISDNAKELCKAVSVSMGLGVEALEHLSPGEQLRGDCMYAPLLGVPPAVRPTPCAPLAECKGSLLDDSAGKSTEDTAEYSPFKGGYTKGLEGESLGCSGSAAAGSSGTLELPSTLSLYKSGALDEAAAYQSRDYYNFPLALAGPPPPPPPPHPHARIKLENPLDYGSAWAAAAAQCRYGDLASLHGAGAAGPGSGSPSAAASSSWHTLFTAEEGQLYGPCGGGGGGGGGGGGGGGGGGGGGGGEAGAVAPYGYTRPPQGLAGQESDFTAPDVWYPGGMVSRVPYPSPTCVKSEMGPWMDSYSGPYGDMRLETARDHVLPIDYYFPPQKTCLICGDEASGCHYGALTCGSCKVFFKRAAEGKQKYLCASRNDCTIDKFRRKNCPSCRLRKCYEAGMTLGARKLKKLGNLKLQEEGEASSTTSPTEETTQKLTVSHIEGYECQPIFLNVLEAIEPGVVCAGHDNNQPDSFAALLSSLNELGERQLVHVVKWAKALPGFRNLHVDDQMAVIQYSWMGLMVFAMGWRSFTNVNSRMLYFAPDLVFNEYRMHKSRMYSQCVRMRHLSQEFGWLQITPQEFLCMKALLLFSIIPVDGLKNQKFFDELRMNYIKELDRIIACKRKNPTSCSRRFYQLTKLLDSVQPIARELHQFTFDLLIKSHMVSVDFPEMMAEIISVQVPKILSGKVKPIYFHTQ
Method in brief: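 Cells: MDA-kb2 (MMTV-luc). Stimulus: 0.5 nM R1881. Time: 16 hr, 37C, no CO2. Detection: ONE-Glo luminescence after 30 min at RT.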

Row | SMILES | Potency [1] | Potency [2] | Potency [3] | Potency [4] | Potency [5] | Potency [6] | Potency [7] | Potency [8] | Potency [9] | Potency [10] | Potency [11] | Potency [12] | Potency [13] | Potency [14] | Potency [15] | Potency [16] | outcome [17] | outcome [18] | Potency [19] | Potency [20]
1 | O=S(=O)(O)c1ccc(O)c2ncccc12 | inactive | inactive | inactive | inactive | inactive | inactive | inactive | inactive | inactive | inactive | inactive | inactive | inactive | inactive | inactive | inactive | inactive | – | – | –
2 | Cc1ccc2c(ccc3ccccc32)c1 | inactive | inactive | inactive | inactive | inactive | inactive | inactive | inactive | inactive | inactive | inactive | inactive | inactive | inactive | inactive | inactive | inactive | inactive | – | –
3 | CCCc1ccccc1 | inactive | inactive | inactive | inactive | inactive | inactive | inactive | inactive | inactive | inactive | inactive | inactive | inactive | inactive | inactive | – | inactive | inactive | – | –
4 | COc1ccccc1OC(=O)Oc1ccccc1OC | inactive | inactive | inactive | inactive | inactive | inactive | inactive | inactive | inactive | inactive | inactive | inactive | – | inactive | inactive | inactive | inactive | inactive | inactive | –
5 | COc1ccc2[nH]c(S(=O)Cc3ncc(C)c(OC)c3C)nc2n1 (stereo not given) | inactive | inactive | inactive | inactive | inactive | inactive | inactive | inactive | inactive | inactive | inactive | inactive | inactive | inactive | inactive | inactive | inactive | inactive | inactive | –
6 | O=C(c1ccccc1)c1ccc2n1CCC2C(=O)O (stereo not given) | inactive | inactive | inactive | inactive | inactive | inactive | inactive | inactive | inactive | inactive | inactive | inactive | – | 7.5 µM (active) | inactive | inactive | inactive | inactive | inactive | –
7 | CCCCCCCCCC=O | inactive | inactive | inactive | inactive | inactive | inactive | inactive | inactive | inactive | inactive | inactive | inactive | inactive | inactive | inactive | inactive | inactive | inactive | – | –
8 | Oc1ccc(C(O)CNCCCCCCNCC(O)c2ccc(O)c(O)c2)cc1O (stereo not given) | inactive | inactive | inactive | inactive | inactive | inactive | inactive | inactive | inactive | inactive | inactive | inactive | – | inactive | 8.41 µM (active) | 29.8 µM (active) | inactive | inactive | inactive | –
9 | FC(F)(F)C(F)(F)C(F)(F)C(F)(F)C(F)(F)C(F)(F)CCI | inactive | inactive | inactive | inactive | inactive | inactive | inactive | inactive | inactive | inactive | inactive | inactive | inactive | inactive | inactive | inactive | inactive | inactive | – | –
10 | CCCCCCCCC(CO)CCCCCC (stereo not given) | inactive | inactive | inactive | inactive | inactive | inactive | inactive | inactive | inactive | inactive | inactive | inactive | inactive | inactive | inactive | inactive | inactive | inactive | – | –
11 | Nc1nc(N)c2nc(CNc3ccc(C(=O)N[C@@H](CCC(=O)O)C(=O)O)cc3)cnc2n1 | inactive | inactive | inactive | inactive | inactive | inactive | inactive | inactive | inactive | inactive | inactive | inactive | inactive | inactive | – | inactive | inactive | inactive | inactive | –
12 | CN1CCN(C2=Nc3ccccc3Sc3ccc(Cl)cc32)CC1 | inactive | inactive | inactive | inactive | inactive | inactive | inactive | inactive | inactive | inactive | inactive | inactive | – | inactive | inactive | inactive | inactive | inactive | 11.2 µM (active) | inactive
13 | CC(C)CC=O | inactive | inactive | inactive | inactive | inactive | inactive | inactive | inactive | inactive | inactive | inactive | inactive | inactive | inactive | inactive | – | inactive | inactive | – | –
14 | CCOc1ccc2[nH]cc(C(=O)NCc3ccccc3)c(=O)c2n1 | inactive | inactive | inactive | inactive | inactive | inactive | inactive | inactive | inactive | inactive | inactive | inactive | 54.5 µM (active) | inactive | inactive | – | inactive | inactive | – | –
